Laboratory results reported in PubChem BioAssay AID540333 (Southern Research Specialized Biocontainment Screening …, 2011).
Among all 10,000 compounds or so, about 320 (3.2%) were called active. This is one part of a sample in which actives are shown more often than they occur. No stated cut-off is given here; in the data, active means CPE inhibition mostly above about 9.1% (no sharp cut-off); inactive means mostly below about 7.2%.

assay: Dengue virus cytopathic effect inhibitors, cell-based, CPE readout, HTS (AID 540333); settings: Dengue virus CPE inhibition in host cells, at 20 µM; hits give high values

SMILES	CPE inhibition
Cc1cc(C(=O)N2CCN(c3ccc([N+](=O)[O-])cc3)CC2)no1	inactive
CCn1c(C)nc2cc(C(=O)NNC(=S)Nc3ccc(Cl)cc3Cl)ccc21	inactive
COc1ccc(C2=NN(C(=O)/C=C/c3ccccc3)C(c3ccccc3)C2)c(OC(C)=O)c1 (stereo not drawn)	8.13% (inactive)
O=C(N=C1c2ccccc2CN1c1ccccc1)c1cccc([N+](=O)[O-])c1	inactive
Cc1ccc(C)c(NC(=O)COC(=O)c2cccc3c2C(=O)c2ccccc2C3=O)c1	0.805% (inactive)
Cc1nn(C)c(C(=O)NCc2ccc(Cl)cc2)c1Cl	0.24% (inactive)
COc1ccc(CN2C[C@H](Cc3ccccc3)[C@@H](CC(=O)Nc3ccccc3)C2=O)cc1	13.5% (active)
COc1ccc(NCc2ccccc2[N+](=O)[O-])cc1OC	1.54% (inactive)
COc1ccc2c(c1)OC[C@H]1[C@H]2N2C(=O)CN(Cc3ccc(F)cc3)C(=O)[C@@]2(C)[C@H]1c1ccccc1	12.2% (active)
O=C(COc1ccc(Br)cc1Cl)NC1CCCCC1	0.99% (inactive)
COc1ccc(-c2c(-c3cc(OC)cc(OC)c3)n(C)c3ccc(-c4cccc5[nH]ccc45)cc23)cc1	3.95% (inactive)
O=C(CSc1ccc(Cl)cc1)Nc1ccc(-c2nc3ccccc3[nH]2)cc1	1% (inactive)
Fc1ccc(NC(=S)N2CCCC2)cc1Cl	0.335% (inactive)
Cc1ccc(NC(=O)C(OC(=O)c2ccc(F)cc2)c2ccccc2)cc1Cl (stereo not drawn)	1.61% (inactive)
COc1ccc(-c2cc(C(=O)OCC(=O)Nc3ccc4c(c3)OCO4)c3ccccc3n2)cc1	0.175% (inactive)
C=CCOC(=O)C1=C(C)NC(SCC(N)=O)=C(C#N)C1c1cccs1 (stereo not drawn)	0.32% (inactive)
CC(Sc1nnc(NCc2ccccc2)s1)C(=O)Nc1ccc2c(c1)C(=O)c1ccccc1C2=O (stereo not drawn)	4.04% (inactive)
Cc1ccc(SCc2cc(=O)[nH]c(Nc3nc(C)c4ccc(C)cc4n3)n2)cc1	2.63% (inactive)
CC(C)(C)OC(=O)N[C@H](C(=O)OC(C)(C)C)c1ccc2ccccc2c1	0.425% (inactive)
CC(=O)Nc1ccc(OCC(O)CN2CCCCC2C)cc1 (stereo not drawn)	0.255% (inactive)
Cc1noc(C)c1CN(C(=S)NC(C)C)c1ccccc1	inactive
Cc1ccc(/C=C2\SC(=S)N(CCCC(=O)Nc3nccs3)C2=O)cc1	0.46% (inactive)

SMILES	CPE inhibition
c1ccc(-c2c3ccccc3nc3[nH]c4ccccc4c23)cc1	23.8% (active)
COc1ccc(/C=C/C(=O)c2cc(F)ccc2OC(=O)c2ccccc2C)cc1OC	inactive
COc1ccc(NS(=O)(=O)c2ccc(C)c(NC(=O)NC3CCCCC3)c2)cc1	7.27% (active)
COc1ccc(NC(=S)N2CCN(C(c3ccccc3)c3ccccc3)CC2)cc1OC	2.59% (inactive)
O=C(/C=C/c1ccc(Cl)cc1Cl)NCCSCc1ccccc1	0.45% (inactive)
CN(c1ccccc1)S(=O)(=O)c1cccc(NC(=O)CSc2ncc(C(F)(F)F)cc2Cl)c1	22.4% (active)
CC(=O)Nc1cccc(Oc2ncnc3scc(-c4ccc(C(C)C)cc4)c23)c1	15% (active)
CC(=O)N1c2ccccc2[C@H](C)[C@H]1C	inactive
Cc1ccc(COc2cccc3c2CCN(Cc2ccc(F)cc2)C3=O)cc1	23% (active)
C=CCN1C(=O)S/C(=C/c2ccc(Sc3nc4ccccc4[nH]3)o2)C1=O	12.1% (active)
COc1cccc(NC(=S)NCCN2CCOCC2)c1	inactive
CC12CCC(C/C1=N\N=C1\NC(=O)/C(=C\c3ccc(Cl)cc3)S1)C2(C)C (stereo not drawn)	12.2% (active)
CCOC(=O)c1c(C(F)(F)F)cc(-c2ccc(F)cc2)nc1C	inactive
COc1cccc(SCc2noc(C(=O)NCCC(C)C)c2C(=O)NCCC(C)C)c1	23% (active)
O=C(NCc1ccccc1)c1onc(CSc2ccc(F)c(F)c2)c1C(=O)NCc1ccccc1	0.575% (inactive)
CC1=CC(C)(C)N(C(=O)CSc2nnc(N)s2)c2ccccc21	0.04% (inactive)
CC1=CN2C(=N)/C(=C/c3ccc(Sc4ccc(C)cc4)o3)C(=O)N=C2S1	9.52% (inactive)
COc1ccc([C@H]2CC(=O)C=C(c3cccc(OC)c3)C2)cc1	inactive
Cc1ccc(C(C(=O)NC2CCCCC2)N(C(=O)Cc2c[nH]c3ccccc23)c2ccccc2C)o1 (stereo not drawn)	3.84% (inactive)
O=C(Nc1cccc(Cl)c1)Nc1ccc2c(c1)C(=O)OC2	inactive
COc1ccc2c(c1)[C@H]1[C@H](CO2)[C@H](c2ccccc2)[C@]2(C)C(=O)Nc3cc(Cl)ccc3C(=O)N12	11% (inactive)
CC(=O)c1ccc(NC(=O)/C=C/c2ccc(C)cc2)cc1	4.66% (inactive)

SMILES	CPE inhibition
COc1ccc2c(c1)-c1nc(/N=C/c3ccc(O)c(OC)c3)sc1CC2	1.8% (inactive)
Cc1nn(-c2ccccc2)c(N2CCCC2)c1/C=N/NC(=S)Nc1ccccc1F	13.2% (active)
O=C(N/N=C/c1ccc(-c2ccccc2[N+](=O)[O-])o1)[C@H]1C[C@@H]1c1ccccc1	inactive
CN(CC(=O)Nc1ccc(C#N)cc1)CC(=O)Nc1ccc(N2CCOCC2)cc1	0.525% (inactive)
Cc1cc(NC(=O)/C=C/c2ccc(Cl)cc2)no1	inactive
O=C(O)CSC(=S)N1CCCCC1	0.795% (inactive)
CC(=O)N1N=C(c2ccc(Br)cc2)OC1(C)CC(=O)Nc1ccccc1 (stereo not drawn)	4.7% (inactive)
CCCCCC[n+]1c(-c2ccccc2)csc1Nc1ccccc1	7.19% (inactive)
N#C/C(=C\c1cccs1)c1nc2ccccc2[nH]1	inactive
COc1cccc(C2C(C#N)=C(N)Oc3cc(N)ccc32)c1OC (stereo not drawn)	inactive
Cn1c(=NC(=O)c2ccccc2[N+](=O)[O-])sc2cc(S(C)(=O)=O)ccc21	2.59% (inactive)
CCOC(=O)N1CCN(CC(O)COc2ccc(C)cc2C(C)(C)C)CC1 (stereo not drawn)	2.44% (inactive)
Cc1ccc(C(c2nnnn2C2CCCC2)N2CCc3ccccc32)cc1 (stereo not drawn)	18.1% (active)
O=C(CSc1nnc(CNC(=O)C23CC4CC(CC(C4)C2)C3)n1-c1ccccc1)Nc1ccc(F)cc1	6.17% (inactive)
CCCCc1nn2c(N)c(/C=C3\C=Nc4ccccc43)c(=O)nc2s1	inactive
O=S(=O)(/N=C(/Nc1ccccn1)c1ccc(Cl)cc1)c1ccc(Cl)cc1	0.025% (inactive)
CC(C)CC(=O)NC(Nc1ccc([N+](=O)[O-])cc1)C(Cl)(Cl)Cl (stereo not drawn)	6.29% (inactive)
CC(Nc1cc(N2CCNCC2)ccc1[N+](=O)[O-])c1ccccc1 (stereo not drawn)	0.87% (inactive)
O=C1c2cccc3cccc(c23)C(=O)N1CCN1CCN(CC(O)COc2ccc3ccccc3c2)CC1 (stereo not drawn)	inactive
CCCc1nc2c(c(=O)c3ccccc3n2C)c(=O)n1C1CCCCCC1	inactive
CCCNC(=S)N1CCN(C(c2ccccc2)c2ccccc2)CC1	9.31% (inactive)
COc1ccc([C@H]2CC(=O)C=C(c3cc(C(F)(F)F)cc(C(F)(F)F)c3)C2)cc1	inactive

SMILES	CPE inhibition
CN(C)S(=O)(=O)c1ccc(NCC2COc3ccccc3O2)c([N+](=O)[O-])c1 (stereo not drawn)	0.57% (inactive)
CC(C)CC(=O)NC(c1ccccc1Cl)c1c(O)ccc2ccccc12 (stereo not drawn)	69% (active)
Cc1cccc(NC(=S)N2CCCCCC2)c1	0.335% (inactive)
Cc1ccc(OCCN(C)C)c([N+](=O)[O-])c1	0.995% (inactive)
CON1C(=O)C(=O)N(OC)C2CCCCCC21 (stereo not drawn)	0.76% (inactive)
Cc1ccc(NC(=O)C(OC(=O)c2cc(C)oc2C)c2ccccc2)cc1 (stereo not drawn)	18.4% (active)
COC(=O)c1c(NC(=O)CN2CCC3(O)CCCCC3C2c2cc(OC)ccc2OC)sc(C)c1C (stereo not drawn)	11.8% (active)
Cc1ccccc1CSCC(=O)Nc1ccccc1-c1ccccc1	2.64% (inactive)
COc1ccc(N(C(=O)CSCC(=O)Nc2cc(C)on2)C(C(=O)NC2CCCCC2)c2ccc(O)c(O)c2)cc1 (stereo not drawn)	inactive
Cc1ccc(-n2[nH]c3c4c(ccc3c2=O)C(=O)c2ccccc2C4=O)cc1	17% (active)
COc1ccc(CCN2C(=O)NC(NC(C)=O)(C(F)(F)F)C2=O)cc1OC (stereo not drawn)	0.945% (inactive)
COCC(C)NC(=O)c1ccccc1[N+](=O)[O-] (stereo not drawn)	1.6% (inactive)
CCN(CC)c1ccc(C(=O)OCC(=O)Nc2sccc2C#N)cc1	inactive
COc1cc(NS(=O)(=O)c2ccc(Cl)cc2)c(C(=O)O)cc1OC	0.06% (inactive)
O=C(COC(=O)c1ccccc1Nc1ccccc1)Nc1ccccc1	1.4% (inactive)
CC(C)(C)OC(=O)C[C@H]1C/C=C\C[C@@H](CC(=O)N(CCO)Cc2ccccc2)C(=O)N[C@@H](c2ccccc2)COC1=O	inactive
CCOC(=O)/C=C/[C@H]1CC(c2ccccc2)(c2ccccc2)CO1	0.15% (inactive)
C/C(=N\Nc1ncc(Cl)cc1Cl)c1ccc(S(=O)(=O)NCc2ccco2)cc1	inactive
O=C1C=C(c2ccccc2)C[C@@H](c2ccc3c(c2)OCO3)C1	0.36% (inactive)
CCOc1ccc2c(c1)c(N=NC(=N)N)c(O)n2C	0.04% (inactive)
O=C(Nc1cc(S(=O)(=O)N2CCCC2)ccc1OCC(F)(F)F)c1ccc(F)cc1	inactive
Clc1ccc(CNCc2cccs2)c(Cl)c1	0.01% (inactive)
